Source: PubChem (National Center for Advancing Translational Sciences (NCATS))
EPAC2 ag = agonists of human EPAC2 (RAPGEF4); EPAC2 activation, biochemical qHTS; response scale: 100% = 6.5 mM cAMP response; Potency, µM (top dose mostly 154 µM), inactives show at the top dose activation, hits mostly activators; hit rate 0.079% among 360,000; AID 720711; also: nearly all actives have a fitted effect of over 50% in size
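Fluorescence exchange assay: 100 nM EPAC2 with 250 nM RAP1B-BODIPY-GDP and 50 uM GDP; compounds tested as a concentration-titration series (qHTS). Loss of Rap1-bound BODIPY-GDP fluorescence read at 480/540 nm; data normalized to 6.5 mM cAMP.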
EPAC1 antag = antagonists of human EPAC1; hit rate 0.14% among 360,000; EPAC1 GEF assay, Rap1b-BODIPY-GDP exchange fluorescence; Potency, µM (series often up to 115 µM), for inactives: at the highest dose activity change, negative = inhibition, most hits filed as inhibitors;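 also: plate controls were vehicle for no effect and positive control for full effect; nearly all actives have a fitted effect of over 50% in size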
ERG-DNA inh = inhibitors of human ERG Ets domain-DNA interaction. P11308. fluorescence polarization, His-ERG Ets domain / labelled DNA. Potency, µM (series often up to 76.9 µM), for inactives: at the highest dose FP activity, negative = inhibition, hits mostly inhibitors. hit rate 0.028% among 370,000. AID 624246; active = well fitted inhibition curve with a large enough effect in the polarisation, with a control signal flat; inconclusive = small, poorly fitted or top-dose-only effect, or effect the other way, or a change in a side signal; inactive = no such curve, though single readings can be large or run the other way; the % refers to the polarisation;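 also: polarization taken with two DNA probes labelled with fluorescein and Texas red; % of control where 0% means no effect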
Target sequence (P11308 whole entry, looked up, the tested form may be a part): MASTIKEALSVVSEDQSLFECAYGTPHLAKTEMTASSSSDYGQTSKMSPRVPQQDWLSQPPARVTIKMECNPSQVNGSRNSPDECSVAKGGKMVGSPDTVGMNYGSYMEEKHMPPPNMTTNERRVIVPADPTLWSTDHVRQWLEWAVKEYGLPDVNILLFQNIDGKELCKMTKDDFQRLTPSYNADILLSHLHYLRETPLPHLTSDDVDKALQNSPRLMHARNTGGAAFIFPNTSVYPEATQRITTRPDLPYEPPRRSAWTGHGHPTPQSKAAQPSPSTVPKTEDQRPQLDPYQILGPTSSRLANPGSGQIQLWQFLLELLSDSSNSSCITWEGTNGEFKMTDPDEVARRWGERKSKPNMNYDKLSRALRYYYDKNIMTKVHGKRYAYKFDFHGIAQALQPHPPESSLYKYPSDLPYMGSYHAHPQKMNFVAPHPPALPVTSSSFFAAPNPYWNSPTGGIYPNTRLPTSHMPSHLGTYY
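His-tagged ERG Ets domain (1 uM in the protein solution; 300mM KCl, 50mM Tris-HCl, 1mM EDTA, 1mM DTT, pH 7.5) received compound, then a probe mix of 5 nM fluorescein-DNA and 100nM Texas-615-DNA. Fluorescence polarization was read for both dyes.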
EPAC1 ag = EPAC1 (human) agonism | EPAC1 agonist qHTS, biochemical assay; response scale: 100% = response to 6.5 mM cAMP | Potency, µM (doses to about 154 µM), inactives show at the highest dose activation, most hits filed as activators | hit rate 0.073% among 360,000; also: nearly all actives have a fitted effect of over 60% in size
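Fluorescent GDP-exchange assay: 100 nM EPAC1 with 250 nM Rap1B preloaded with BODIPY-GDP and 50 uM GDP; compounds tested as concentration series, 5 min at room temperature, then read every 5 min for 30 min (ex 480/em 540 nm); normalized to 6.5 mM cAMP.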
TDP1 block = inhibitors of human tyrosyl-DNA phosphodiesterase TDP1; Q9NUW8; hit rate 0.28% among 350,000; AID 485290; Potency, µM (series often up to 130 µM), for the others: at the top dose activity change, negative = inhibition, most hits filed as inhibitors; recombinant TDP1, AlphaScreen DNA substrate cleavage; also: % is scaled to controls: 0 for no effect and ±100 for the full control effect; nearly all actives have a fitted effect of over 40% in size
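Recombinant E. coli-expressed Tdp1 (1 nM) preincubated with compound 15 min at RT, then 5'-biotin/3'-phosphotyrosine-FITC DNA substrate (15 nM) added for 5 min. AlphaScreen beads (10 ug/ml) added, 10 min RT; tyrosine-FITC cleavage read as signal loss.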
EPAC2 antag = blocks human EPAC2 exchange factor. Q8WZA2. EPAC2 GEF exchange of Rap1B-BODIPY-GDP, fluorescence. Potency, µM (series often up to 114 µM), without a hit: at the highest dose activity, negative = inhibition, usual class: inhibitors. hit rate 0.18% among 360,000; also: % is scaled to controls: 0 for no effect and ±100 for the full control effect; nearly all actives have a fitted effect of over 45% in size
An asterisk follows results filed as active; ? = inconclusive; . = no result shown; ! = a repeat was not active; [ ] = remark or other dose. Sampled rows, rich in hits. Any-hit rate of the full collection: about 0.54%. Unless noted, calls follow the shape of the dose curve; as a rule, active = well fitted curve in the direction sought with a large enough effect; inconclusive = small, poorly fitted or top-dose-only effect, or another doubt; inactive = no such curve, though single readings can be large; an effect the other way counts as inactive or inconclusive. Potency is read from the fitted curve at half-maximal effect.

SMILES	EPAC2 ag	EPAC1 antag	ERG-DNA inh	EPAC1 ag	TDP1 block	EPAC2 antag
N#Cc1c(-c2ccccc2)nc(SCC(=O)N2c3ccccc3Sc3ccccc32)[nH]c1=O	2%	79µM*	11%	9%	1%	8.9µM*
Cc1noc(/C=C/c2cccnc2)c1[N+](=O)[O-]	6%	11%	-9%	-3%	.	27%
CN(C)/C=C/C=C1C(=O)CCCC1=O	2%	-13%	-6%	12%	22µM*	-3%
O=C(OCC#CCSc1nnc(-c2c[nH]c3ccccc23)o1)c1ccc(F)cc1	.	.	.	.	-3%	.
C/C=C\C=C/C(=O)Nc1cccc(C2=NOC3(C2)C[C@@H](C(N)=O)N(C(=O)/C=C/C=C\C)C3)c1 (some centres not stated)	6%	?	0%	9%	20µM*	6%
Cc1cc2nc3c(=O)[nH]c(=O)[nH]c3nc2c([N+](=O)[O-])c1N	12%	15%	-22%	89µM*	40µM*	33%
C=C(C)C(=O)Nc1cccc(C2=NOC3(C2)C[C@H](C(N)=O)N(C(=O)COc2ccc(Cl)cc2)C3)c1 (some centres not stated)	-3%	-29%	-7%	13%	11µM*	4%
CCOc1cc(/C=N/Nc2ccc(S(=O)(=O)Nc3ccccc3C(=O)O)cc2[N+](=O)[O-])cc(Cl)c1O	4%	50µM*	.	-3%	.	4%
O=C(N/N=C/c1ccc(OCc2ccccc2)cc1)c1ccncc1	9%	0%	-14%	-10%	-1%	-1%[57.1 µM]
CCOC(=O)c1ccc(N2C(=O)C3C(/C=C/c4ccccc4)OC4(C(=O)c5ccccc5C4=O)C3C2=O)cc1 (configuration not stated)	14%	100µM*	15%	3%	8%	-2%
COc1ccc(-c2nc3cccc(C)n3c2Nc2ccc(C)cc2)cc1	.	.	.	.	7%	.
CC1CCCCC1NC(=O)COC(=O)c1c2c(nc3ccccc13)/C(=C/c1ccco1)CC2 (configuration not stated)	-3%	45µM*	8%	-36%	-2%	16%
CC1(OC(=O)CCc2ccccc2)C(=O)C=C2C=C3CCCN3C=C2C1=O (configuration not stated)	10%	-19%	-2%	3%	4.5µM*!	9%
O=c1oc2ccccc2nc1/C=C(O)/C=C\c1ccccc1	63µM*	-5%	5%	5%	6%	27%
Cc1nn(-c2ccccc2)c(Cl)c1/C=C1\SC(=S)N(CCCCCC(=O)O)C1=O	6%	-9%	25%	12%	10%	40µM*
Cc1nc2cc(NC(=O)N3CCN(c4ccccn4)CC3)ccc2o1	-1%	-3%	5%	9%	-1%	-3%
c1nc(NCc2ccoc2)c2cc(-c3ccc4c(c3)OCO4)ccc2n1	.	.	.	.	4%	.
CNc1ccc(Cl)cc1S(=O)(=O)c1ccccc1[N+](=O)[O-]	6%	-16%	.	-4%	.	63µM*
O=C(Cc1ccccc1I)Nc1ccccc1	.	.	.	.	2%	.
Cc1[nH]n(-c2ccccc2)c(=O)c1C(c1ccccc1[N+](=O)[O-])C(C#N)C#N (configuration not stated)	3%	-25%	20%	-11%	.	-7%
CS/C(Nc1cc(Cl)ccc1Cl)=C(/C#N)C(=O)c1ccco1	3%	50µM*	-2%	-9%	4%	-4%
O=C(O)c1cc(S(=O)(=O)Nc2cc(Cl)ccc2Oc2ccccc2)ccc1O	-4%	?	-2%	0%	5%	40µM*
COc1cccc(C2c3c(ncn(-c4ccncc4)c3=N)Oc3ccc4ccccc4c32)c1 (configuration not stated)	.	.	.	.	3%	.
COc1ccc(OC)c(/C=N\NC(=O)c2cc3c(ccc4ccccc43)o2)c1	2%	22%	9%	-2%	3%	5%
CC(C)(C)c1nnc(NS(=O)(=O)c2cc(Cl)ccc2Cl)s1	7%	-17%	6%	3%	6%	-17%
SMILES	EPAC2 ag	EPAC1 antag	ERG-DNA inh	EPAC1 ag	TDP1 block	EPAC2 antag
COc1cc(/C=C2\SC(=S)N(NS(=O)(=O)c3ccccc3)C2=O)ccc1O	-1%	-10%	163%	-11%	.	?
CC1=Nc2ccc(C)cc2/C1=C/c1c(N)n2c(S(=O)(=O)C(C)C)nsc2nc1=O	-11%	50µM*	13%	-22%	-1%	-5%
Cc1ccc(-c2ccc(CCC(=O)O)n2-c2ccc(O)cc2)cc1	11%	-20%	-1%	4%	7%	-11%
C=C(C)C(=O)Nc1cccc(C2=NOC3(C2)C[C@@H](C(N)=O)N(C(=O)C2(C)CC2)C3)c1 (some centres not stated)	-1%	-19%	-7%	17%	11µM*	33%
CCSc1nc(C)cc(C)c1S(=O)(=O)c1ccccc1C	15%	-6%	7%	7%	0%	?
O=S(=O)(Nc1nc(-c2sccc2Cl)cs1)c1cc(Cl)ccc1Cl	-24%	79µM*	3%	-12%	8%	50µM*
O=S(=O)(Nc1cccc2ccccc12)c1cccc2ccccc12	.	.	.	.	1%	.
O=C1c2ccccc2C(=O)N1c1ncccc1O	.	.	.	.	0%	.
COC(=O)c1c(C)c2c(C)cc3ccccn3c-2c1C(=O)OC	-9%	2%	-17%	-6%	11%	11µM*
CCCCCn1ncc2c3sc(C)cc3n(C)c2c1=O	.	.	.	.	-8%	.
O=C(N/N=C/c1ccc2c(c1)OCO2)c1cc2ccccc2o1	8%	11%	4%	-3%	50µM*	-3%
O=C1c2cccc3c(N4CCCCC4)ccc(c23)C(=O)N1c1cccc(O)c1	100µM*	59%	58%	?	-6%	79%
COc1ccc(-c2nc3ccccn3c2Nc2ccccc2C)cc1	.	.	.	.	8%	.
Cc1c(P(=S)(c2ccccc2)c2ccccc2)[n+]2ccccc2n1Cc1ccccc1	.	.	.	.	1%	.
Cc1c(Cl)cccc1NS(=O)(=O)c1cc2c(cc1F)NC(=O)CC2	.	.	.	.	0%	.
COc1ccc(/C=C(\CC(=O)O)c2nc3ccccc3s2)cc1O	2%	-20%	4%	4%	-7%	-7%
COc1ccc2c(c1)CC/C(=C\Nc1ccc3c(c1)OCO3)C2=O	?	10%	.	?	9%	6%
O=C(C1Cc2ccccc2CN1C(=O)c1ccccc1)N1CCN(c2ccccc2)CC1 (configuration not stated)	10%	-12%	-3%	3%	35µM*	-1%
Cc1ccc(Nc2c(-c3ccc(C)s3)nc3cccc(C)n23)cc1	.	.	.	.	6%	.
CN(C)S(=O)(=O)c1cccc(NC(=O)COC(=O)/C=C/c2ccc(Br)o2)c1	10%	-26%	9%	6%	.	-6%
COc1ccc(/C=C2/SC(=S)N(c3ccc(S(=O)(=O)Nc4nccs4)cc3)C2=O)cc1	-7%	71µM*	31%	7%	.	0%
